This is an account of results in PubChem BioAssay AID1347423 (Functional Genomics Laboratory (NCATS/FGL), 2020).

Among all 52,000 sequences or so, about 210 (0.4%) were called active. The entries come from a sample that favours actives as a whole. A number with no mark means an inactive call.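 Rule for the calls: active = gene whose silencing raises cell survival under the drug, median off-target-corrected z-score across its silencing RNAs 2 or more; inactive = the rest.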

This test is described as follows: Resistance to Poly (ADP-Ribose) Polymerase inhibitor: Gene Identification via Genome-wide siRNA Screen. Conditions: mouse BRCA2 R2336H ES cells, olaparib, CellTiter-Glo viability; hits give high values. An outline of the steps: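 Mouse BRCA2 R2336H ES cells were reverse-transfected with siRNA (20 nM final), treated at 48 h with 500 nM olaparib, and read by CellTiter-Glo after 72 h. Scores: MAD-based z per siRNA, median per gene, seed off-target correction.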
Background: ATP-based viability assays read luminescence as a measure of living cells.
As to CCUACUACCUCUGUCAACATT against Nme4, the z-score was 1.46.
The figure for GGACUCUUUUCUACGUGGATT against Klhl1 is 3.47 (active); for “GGCUGCCUCGAAAUUACAATT against Lamb3” it is -1.79.
The figure for GGUGCCUAAUGGAUAAGAATT against Thrap2 is 0.923; for GGAUGUCACAACAGUUAUGTT against Otog it is 1.4.
The same measure for GGCCCAUUUUGGUGUGCAUTT against Hyal3: -0.6; for GGACUUUUAUUUUGUUAGCTT against Pacsin2: 3.01 (active); for GGCUAUAUCAAUGAAUUUGTT against Polr3b: 0.129.
On to CUGUAAGGCGGAUAAGACCTT against 2610017I09Rik, for which the z-score is -0.52.
Turning to GGGAUACCAUGGGAAUAGUTT against Vps52, the z-score was 0.468.
The figure for GGUUCUGAAGAUGGAGGUUTT against Ttbk1 is -1.25; for GGAACAGUCUGAAAUACACTT against Usp18 it is 0.039 (active); for CCAACUAUAACUCAGUCACTT against Ebf1 it is 0.374.
As for “GGUGGAAUGAAAUAUGAAGTT against Ptp4a1”, the z-score is 0.0271.
The same measure for CUAGUAGGGUCAGAAUUUUTT against Olfr329: 2.11; for “GGAGAGGAAUGGUGUGUUATT against 4931428D14Rik”: -0.16; for “CCAACUUUCUCUUAGGAAATT against Gm580”: 0.9.
The figure for GCCAGAAACUAAUGAGAUCTT against 1110001E17Rik is 1.17 (active).
For the sequence GGACUGGUUCUUCAGUACCTT against Cradd, the z-score is 2.24.
The figure for “GGAUGCUGUAACACUUUAUTT against Bcl6” is -1.71; for GGACAUGACCAAAAGGCUGTT against 3110006P09Rik it is 2.27 (active).
The figure for CCAGCACUCAAUCCUGUAATT against Olfr305 is -1.73; for GGACCAGAAAAUUCACUUUTT against Gdap2 it is -1.39.
The same measure for GGAACCAAUAAAUCUGUGCTT against Rfxank: 0.27; for “GCGACUACUUAGACACUUUTT against 4732481H14Rik”: -1.94.
As to CCUACAUUCACCAAAAGGUTT against Usp9y, the z-score was 0.561.
The same measure for GGCUGAGAUCUGAAAUUGATT against Krt2-5: 0.59; for GGGAAGUCACUGAAGCCUGTT against Akr7a5: -0.538.
The same measure for GGCUAUGCAGCAUAUUAUATT against Ndufa1: -0.819; for GCUACGAGAGGUCAUUUCCTT against Chrnb1: 2.48 (active); for “GGACCAACAUAACCUCUACTT against BC037432”: 0.0137.
The figure for GGAGAAGGAGGUGAUAAUGTT against Sart1 is 0.088; for GCAACAUUAGGAUUUAUAGTT against 1110032E23Rik it is -0.366.
Take CCUAUUUUUUCUCCACUGATT against Sntg1: the z-score is -0.718.
The same measure for GCUGAGAGAAAGGUUCACATT against Tube1: -1.3.
The figure for GCUGAAAAUACAAUCUCUGTT against Capn3 is 2.18.
The same measure for GGUACUAAACACCAACUCCTT against B230315M08Rik: 1.28 (active); for GCUUAUGAUGAACAAGCCCTT against Aplra1: 0.51.
In the case of GGUGUUCGGUGUCCUGGAATT against Pctp, the z-score was -1.75.
The figure for “GGGAAUCGGCCUGAAGAAATT against Arl6ip5” is -0.707.
GGGAGAUCUUUAAGAGAAATT against Tcfap2a: the z-score is -0.65.
The figure for “GCUGUCUGAUUCUGAGGUGTT against Slc6a1” is -0.947; for GGACAUAAAAAUACGCCAGTT against Hsf1 it is 3.22; for GCUACAAGCGAUAUAUUCCTT against Jak1 it is 2.92 (active).
The same measure for GCCUUCAAAUGAAGGAAGGTT against Olfr699: -0.519; for CGGUAUCUCAACUUUUACATT against Stra8: 0.301.
Regarding GGAAAUACCCUGAUAGCCATT against 9430077C05Rik, the z-score is -1.23.
The figure for GGAACAUUACAAAAGCUCUTT against Slfn1 is -0.715.
The figure for “GCCCAUGAAUUUUUACUUATT against C330019G07Rik” is 0.714; for “GCAACACAUUUGAACCACUTT against Usp15” it is 2.9 (active); for GGAGUUUGCCACAAUUGUUTT against 2810408E11Rik it is -1.26.
The same measure for GGAGCAACAGCCAAAUACCTT against 1700001F22Rik: 0.124; for CCAUCUUGGGUUCUGGUCATT against BC057627: -0.312 (active).
With GCUUGUGAAAAAUUAUGAGTT against Ipo7, the z-score is -1.
As for GGCGAAUUAUUGAAAACGUTT against Actr8, the z-score was 3.41 (active).
The figure for GGGCUGGAAUAAACUUGUCTT against Usp15 is 1.51 (active).
The figure for GGGAUCCGAAUUCUGACCATT against 2010305C02Rik is 1.23; for GGGAGCUCCAUUUAAAUUATT against A230103N10Rik it is 0.137.
“GGAAAAGUCCUGUAAAAUUTT against Dmrta1”: the z-score is 0.431.
The figure for GCUGAAAUCAGAAGCUAACTT against Casc3 is 0.845; for CCUCUCCAACAACCAACUATT against 2900010D03Rik it is -1.42; for “GCCAUUCCGGCAGUAUUACTT against Pdcd7” it is 0.524.
For the sequence GGAAGUCAGACAGAUUUAATT against Prss33, the z-score is 3.17 (active).
The same measure for GGCAUUCUUAUAAAGAAACTT against Ube2q: 3.88; for GCCUCCACAUAGCUUCAACTT against 1110030H02Rik: 1.14.
The same measure for GGCAUUUGAAGAUGUUUCUTT against Hmgb3: 1.56 (active); for GAUUCCACGCCAAUUCAUCTT against Ccl3: -1.53.
